From PubChem BioAssay AID1159580 (chemical genetic matrix, 2015)
Out of some 5,500 compounds screened, about 2,000 (36%) were called active. Another 18% or so got no clear call; they are omitted. Cut-off read from the data, not from the text of the source: active = normalized growth mostly below about 0.91 (no sharp cut-off); inconclusive = no clear call, values can overlap the other calls; inactive = mostly above about 0.92. The list shows a part of the results.

Experiment: chemical genetic growth profiling, strain panel (AID 1159580);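 note: tested at 20 µM; growth read once vehicle control cultures reached saturation at 30 °C; 1 = growth at the plate median or of vehicle wells; lower values mean less growth of the strain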
Conditions: growth OD

Measured: normalized growth

Nc1ccc(S(=O)(=O)Nc2ccc(Cl)nn2)cc1
inactive: S. cerevisiae deletion strains, locus YJR043C, strain POL32, hits give low values 0.991 | S. cerevisiae deletion strains, locus YJR066W, strain TOR1, hits give low values 0.926 | S. cerevisiae deletion strains, locus YKL009W, strain mrt4, hits give low values 1.03 | S. cerevisiae deletion strains, locus YKL068W, hits give low values 0.998 | S. cerevisiae deletion strains, locus YKL085W, strain MDH1 (second series), hits give low values 0.992 | S. cerevisiae deletion strains, locus YKL085W, strain MDH1, hits give low values 0.992 | S. cerevisiae deletion strains, locus YKL160W, strain elf1, hits give low values 0.966 | S. cerevisiae deletion strains, locus YKL190W, strain CNB1, hits give low values 1.01 | S. cerevisiae deletion strains, locus YKR001C, strain vps1, hits give low values 0.995 | S. cerevisiae deletion strains, locus YKR026C, strain gcn3, hits give low values 0.982 | S. cerevisiae deletion strains, locus YKR091W, strain srl3, hits give low values 0.996 | S. cerevisiae deletion strains, locus YLL001W, strain dnm1, hits give low values 0.981 | S. cerevisiae deletion strains, locus YLL026W, hits give low values 0.998 | S. cerevisiae deletion strains, locus YLL041C, strain sdh2, hits give low values 0.989 | S. cerevisiae deletion strains, locus YLR027C, strain aat2, hits give low values 0.995 | S. cerevisiae deletion strains, locus YLR039C, strain RIC1, hits give low values 1.06 | S. cerevisiae deletion strains, locus YLR058C, strain SHM2, hits give low values 1.01 | S. cerevisiae deletion strains, locus YLR102C, strain apc9, hits give low values 1 | S. cerevisiae deletion strains, locus YLR113W, strain HOG1, hits give low values 0.984 | S. cerevisiae deletion strains, locus YLR221C, strain rsa3, hits give low values 0.991 | S. cerevisiae deletion strains, locus YLR258W, strain gsy2, hits give low values 0.991 | S. cerevisiae deletion strains, locus YLR262C, strain YPT6 (second series), hits give low values 0.986 | S. cerevisiae deletion strains, locus YLR262C, strain YPT6, hits give low values 1.06 | S. cerevisiae deletion strains, locus YLR268W, strain sec22, hits give low values 1 | S. cerevisiae deletion strains, locus YLR320W, strain mms22, hits give low values 0.969 | S. cerevisiae deletion strains, locus YLR330W, strain CHS5, hits give low values 1.01 | S. cerevisiae deletion strains, locus YLR342W, strain FKS1 (second series), hits give low values 1.05 | S. cerevisiae deletion strains, locus YLR342W, strain FKS1, hits give low values 0.98 | S. cerevisiae deletion strains, locus YLR357W, strain rsc2, hits give low values 0.978 | S. cerevisiae deletion strains, locus YLR370C, strain arc18, hits give low values 0.984 | S. cerevisiae deletion strains, locus YLR371W, strain rom2, hits give low values 1 | S. cerevisiae deletion strains, locus YLR384C, strain iki3, hits give low values 0.993 | S. cerevisiae deletion strains, locus YLR418C, strain cdc73, hits give low values 1.03 | S. cerevisiae deletion strains, locus YML016C, strain PPZ1, hits give low values 1 | S. cerevisiae deletion strains, locus YML032C, strain rad52, hits give low values 1.01 | S. cerevisiae deletion strains, locus YML120C, strain ndi1, hits give low values 0.983 | S. cerevisiae deletion strains, locus YML124C, strain tub3, hits give low values 1.01 | S. cerevisiae deletion strains, locus YMR058W, strain fet3, hits give low values 0.987 | S. cerevisiae deletion strains, locus YMR078C, strain ctf18, hits give low values 1.01 | S. cerevisiae deletion strains, locus YMR125W, strain sto1, hits give low values 0.984 | S. cerevisiae deletion strains, locus YMR129W, hits give low values 0.986 | S. cerevisiae deletion strains, locus YMR205C, strain PFK2, hits give low values 0.97 | S. cerevisiae deletion strains, locus YMR223W, strain ubp8, hits give low values 1.04 | S. cerevisiae deletion strains, locus YMR231W, strain pep5, hits give low values 0.987 | S. cerevisiae deletion strains, locus YMR263W, strain SAP30, hits give low values 0.995 | S. cerevisiae deletion strains, locus YMR307W, strain GAS1, hits give low values 1.04 | S. cerevisiae deletion strains, locus YNL067W, strain RPL9B, hits give low values 0.983 | S. cerevisiae deletion strains, locus YNL071W, strain lat1, hits give low values 0.995 | S. cerevisiae deletion strains, locus YNL183C, strain NPR1, hits give low values 0.927 | S. cerevisiae deletion strains, locus YNL209W, strain ssb2, hits give low values 0.999 | S. cerevisiae deletion strains, locus YNL233W, strain BNI4, hits give low values 0.989 | S. cerevisiae deletion strains, locus YNL248C, strain rpa49, hits give low values 0.994 | S. cerevisiae deletion strains, locus YNL250W, strain rad50, hits give low values 1.03 | S. cerevisiae deletion strains, locus YNL271C, strain bni1, hits give low values 1 | S. cerevisiae deletion strains, locus YNL298W, strain CLA4, hits give low values 1 | S. cerevisiae deletion strains, locus YNL307C, strain MCK1, hits give low values 1.01 | S. cerevisiae deletion strains, locus YNL322C, strain KRE1 (second series), hits give low values 0.976 | S. cerevisiae deletion strains, locus YNR049C, strain mso1, hits give low values 0.995 | S. cerevisiae deletion strains, locus YNR052C, strain pop2, hits give low values 1.01 | S. cerevisiae deletion strains, locus YOL006C, strain TOP1, hits give low values 0.951 | S. cerevisiae deletion strains, locus YOL012C, strain htz1 1.39 | S. cerevisiae deletion strains, locus YOL147C, strain pex11, hits give low values 1 | S. cerevisiae deletion strains, locus YOR001W, strain rrp6, hits give low values 0.995 | S. cerevisiae deletion strains, locus YOR061W, strain CKA2, hits give low values 1 | S. cerevisiae deletion strains, locus YOR069W, strain VPS5, hits give low values 1.01 | S. cerevisiae deletion strains, locus YOR070C, strain gyp1, hits give low values 0.991 | S. cerevisiae deletion strains, locus YOR080W, strain dia2, hits give low values 0.979 | S. cerevisiae deletion strains, locus YOR083W, strain WHI5, hits give low values 0.96 | S. cerevisiae deletion strains, locus YOR106W, strain vam3, hits give low values 0.959 | S. cerevisiae deletion strains, locus YOR136W, strain idh2, hits give low values 0.995 | S. cerevisiae deletion strains, locus YOR144C, strain elg1, hits give low values 0.995 | S. cerevisiae deletion strains, locus YOR184W, strain ser1, hits give low values 1.02 | S. cerevisiae deletion strains, locus YOR231W, strain MKK1, hits give low values 0.991 | S. cerevisiae deletion strains, locus YOR265W, strain rbl2, hits give low values 0.999 | S. cerevisiae deletion strains, locus YOR270C, strain vph1, hits give low values 0.994 | S. cerevisiae deletion strains, locus YOR290C, strain snf2, hits give low values 0.985 | S. cerevisiae deletion strains, locus YOR316C, strain cot1, hits give low values 0.997 | S. cerevisiae deletion strains, locus YPL051W, strain arl3, hits give low values 0.98 | S. cerevisiae deletion strains, locus YPL078C, strain atp4, hits give low values 0.982 | S. cerevisiae deletion strains, locus YPL106C, strain sse1, hits give low values 0.969 | S. cerevisiae deletion strains, locus YPL240C, strain hsp82, hits give low values 0.978 | S. cerevisiae deletion strains, locus YPL256C, strain CLN2, hits give low values 0.962 | S. cerevisiae deletion strains, locus YPR119W, strain clb2, hits give low values 0.999 | S. cerevisiae deletion strains, locus YPR141C, strain kar3, hits give low values 0.995 | S. cerevisiae deletion strains, locus YPR163C, strain tif3, hits give low values 1.01 | S. cerevisiae deletion strains, locus YPR167C, strain met16, hits give low values 1 | S. cerevisiae deletion strains, strain wtn01, hits give low values 1.02 | S. cerevisiae strains, strain wild type, hits give low values 1.01
